We go through eleven compounds from PubChem BioAssay.

A short description of experiment [1]: resazurin metabolic signal in HepG2 cells – cell-based, resazurin fluorescence, 24 h, PK04 Diversity Set, profiling panel (AID 1172). Note: test concentration not given here. Particulars: HepG2 viability, higher = more signal. In general terms: The colour change of resazurin is a common sign of viable cells or microbes.
The nature of experiment [2]: budding yeast growth changes without added modifier – OD600, strain BY4716, 24 h, basal condition, primary screen (AID 1173). Conditions: S. cerevisiae BY4716 growth, OD600, 24 h; higher = more signal, called active from +8 up or from −8 down.
The nature of experiment [3]: viability profiling in MM1S myeloma cells – cell-based, resazurin fluorescence, basal, 24 h, PK04 Diversity Set, profiling panel (AID 1174).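 Note: MM1S multiple myeloma cell line; test concentration not given here.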 Conditions: higher = more signal, called active from +8 up or from −8 down.
The target in experiment [4] is Dihydroorotate dehydrogenase (quinone), mitochondrial (Plasmodium falciparum (isolate 3D7)) (UniProt Q08210). In words: inhibition of P. falciparum DHODH – biochemical, C-terminal His tag, absorbance 600 nm, primary screen (AID 1175).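 Note: recombinant parasite enzyme with a five histidine tag at its C terminus; test concentration not given here.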 Particulars: PfDHODH enzyme, DCIP absorbance 600 nm; higher = more signal, called active from +8 up or from −8 down.
Dihydroorotate dehydrogenase (quinone), mitochondrial (Plasmodium falciparum (isolate 3D7)), sequence (Q08210 whole entry, looked up): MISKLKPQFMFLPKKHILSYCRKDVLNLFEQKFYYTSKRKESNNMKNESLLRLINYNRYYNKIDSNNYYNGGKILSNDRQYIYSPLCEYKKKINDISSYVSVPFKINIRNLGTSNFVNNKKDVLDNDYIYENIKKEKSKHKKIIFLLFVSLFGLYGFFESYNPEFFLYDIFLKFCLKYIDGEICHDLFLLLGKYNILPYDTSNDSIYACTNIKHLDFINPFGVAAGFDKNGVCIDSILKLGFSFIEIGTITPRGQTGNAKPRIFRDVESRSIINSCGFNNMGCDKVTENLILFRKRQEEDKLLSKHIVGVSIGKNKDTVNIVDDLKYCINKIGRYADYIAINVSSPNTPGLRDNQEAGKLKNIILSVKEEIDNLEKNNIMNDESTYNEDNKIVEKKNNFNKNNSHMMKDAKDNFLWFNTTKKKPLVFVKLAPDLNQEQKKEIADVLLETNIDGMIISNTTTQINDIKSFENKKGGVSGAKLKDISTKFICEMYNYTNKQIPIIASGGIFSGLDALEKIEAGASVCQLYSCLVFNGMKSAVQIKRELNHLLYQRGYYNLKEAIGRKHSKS
Experiment [5] in a line: inhibition of PAO1 biofilm formation – strain PAO1, LB-PBS medium, absorbance 600 nm, primary screen (AID 1176). Note: test concentration not given here. Particulars: P. aeruginosa PAO1 growth/biofilm, A600, 12 h; higher = more signal.
Experiment [6] is described as follows: growth modulation of vineyard yeast isolate – strain RM11-1a, OD600, basal, 24 h, primary screen (AID 1177).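 Note: cultures grown under basal conditions with no added stressor; test concentration not given here.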 Conditions: S. cerevisiae RM11-1a growth, OD600, 24 h; higher = more signal, called active from +8 up or from −8 down.
A short description of experiment [7]: growth of efflux-deficient E. coli DRC39 – strain DRC39, OD650, 24 h, E. coli filamentation inducers, primary screen (AID 1178).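 Note: growth measured as culture turbidity by optical density at 650 nm; test concentration not given here.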 Conditions: E. coli DRC39 acrAB, higher = more signal, called active from +8 up or from −8 down.
Experiment [8] is described as follows: growth of efflux-deficient E. coli DRC39 – strain DRC39, OD650, 48 h, E. coli filamentation inducers, primary screen (AID 1179).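 Note: screen aims at cell division blockers that make cells filament.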 Conditions: E. coli DRC39 delta-acrAB growth, higher = more signal, called active from +8 up or from −8 down.
The nature of experiment [9]: viability profiling in RPMI8226 myeloma cells – cell-based, resazurin fluorescence, basal, 24 h, PK04 Diversity Set, profiling panel (AID 1180).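 Note: RPMI8826 multiple myeloma cell line at 5000 cells per well; test concentration not given here.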 Particulars: higher = more signal.
Experiment [10] addresses E3 ubiquitin-protein ligase XIAP (Homo sapiens) (UniProt P98170). Briefly: small molecules binding XIAP protein – biophysical, small-molecule microarray, fluorescence 635 nm, primary screen (AID 1181).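 Note: score merges 667 nm emission and signal to noise over triplicate slides.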 Particulars: higher = more signal.

Active and inactive are the calls of the source. Unless noted, the rule behind the calls is not given here.

E3 ubiquitin-protein ligase XIAP (Homo sapiens), sequence (P98170 whole entry, looked up): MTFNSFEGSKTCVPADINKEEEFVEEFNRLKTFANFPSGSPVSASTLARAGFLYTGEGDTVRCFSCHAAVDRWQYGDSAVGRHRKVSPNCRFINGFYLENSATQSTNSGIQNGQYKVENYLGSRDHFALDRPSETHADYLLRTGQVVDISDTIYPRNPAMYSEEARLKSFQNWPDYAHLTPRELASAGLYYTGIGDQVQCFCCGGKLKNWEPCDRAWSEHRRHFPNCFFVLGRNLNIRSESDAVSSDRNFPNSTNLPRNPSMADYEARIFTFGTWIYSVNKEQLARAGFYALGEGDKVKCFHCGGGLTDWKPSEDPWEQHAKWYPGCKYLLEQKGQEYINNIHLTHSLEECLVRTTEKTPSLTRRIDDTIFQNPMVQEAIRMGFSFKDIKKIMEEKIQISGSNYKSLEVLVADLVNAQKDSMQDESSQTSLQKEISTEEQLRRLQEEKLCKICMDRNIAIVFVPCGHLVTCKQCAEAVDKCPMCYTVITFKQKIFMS

Take `CCCN1C(=O)[C@]2(CCS(=O)(=O)c3ccccc3)N=C(c3ccc(OCCCO)cc3)O[C@@H]2c2ccccc21`: the z-score was -0.264 in experiment [1]; -0.443 (inactive) in experiment [2]; -0.278 (inactive) in [3]; 0.0279 (inactive) in experiment [5]; 0.492 (inactive) in experiment [6]; 1.82 (inactive) in experiment [7]. Also, the figures for the z-score in experiment [8] and in experiment [9] were 0.544 (inactive) and -0.967, respectively. The figures for the composite z-score in [4] and in [10] were 0.507 (inactive) and -0.0773, respectively.

As for `CN1C(=O)C2C=CC(C(O)c3ccc(-c4ccccc4)s3)N(N(c3ccccc3)c3ccccc3)C2C1=O` (stereo not given), the z-score in experiment [1] is -0.748; in experiment [2], -0.215 (inactive); in experiment [3], -0.609 (inactive); in experiment [5], 1.23 (inactive); in experiment [6] it was 0.512 (inactive); in experiment [7] it was -0.554 (inactive). For the same compound, the z-score in experiment [8] was -0.24 (inactive); in experiment [9] it was -0.109. Further, the composite z-score in experiment [4] is -0.585 (inactive); in experiment [10] it was 0.174.

In the case of `Cc1ccc(S[C@]2(C(=O)NCC(C)C)CC(=O)N(Cc3cc(C(F)(F)F)cc(C(F)(F)F)c3)[C@@H]2c2ccc(CO)cc2I)cc1`, the z-score is -0.0295 in experiment [1]; -3.38 (inactive) in experiment [2]; -2.99 (inactive) in experiment [3]; -0.522 (inactive) in [5]; -1.19 (inactive) in experiment [6]; -0.155 (inactive) in [7]. In addition, the results for the z-score in experiment [8] and in experiment [9] were -0.586 (inactive) and -2.27, respectively. Besides, the composite z-score in experiment [4] is -0.83 (inactive); in [10], -0.17.

With `COC(=O)C(CC#Cc1ccc2c(c1)[C@]1(C(=O)N2)[C@H](C(=O)O)[C@H]2C(=O)O[C@H](c3ccccc3)[C@H](c3ccccc3)N2[C@@H]1c1ccc(O)cc1)C(=O)OC`, the z-score in [1] was 0.0521; in experiment [2], 0.183 (inactive); in [3], 0.395 (inactive); in experiment [5] it was 1.03 (inactive); in [6], 0.62 (inactive); in [7], 0.569 (inactive). Also, the z-score was -0.0012 (inactive) in experiment [8] and -0.0124 in experiment [9]. Further, the figures for the composite z-score in experiment [4] and in experiment [10] were -5.46 (inactive) and -0.165, respectively.

`O=C1O[C@@H](c2ccccc2)[C@@H](c2ccccc2)N2[C@@H](c3ccccc3OCCO)[C@]3(C(=O)Nc4ccc(C#CC5=CCCCC5)cc43)[C@@H](C(=O)Nc3nc4ccccc4s3)[C@H]12`: the z-score in experiment [1] was 0.482; in experiment [2] it was 1.26 (inactive); in [3], -0.785 (inactive); in experiment [5], 2.84 (inactive); in experiment [6], 1.34 (inactive); in experiment [7], -0.583 (inactive). Also, the values for the z-score in [8] and in experiment [9] were -1.05 (inactive) and -1.2, respectively. The composite z-score in experiment [4] was -1.7 (inactive); in experiment [10] it was -0.234.

Regarding `C=CCC(OC(C)=O)[C@@H]1[C@@H](N(Cc2cccc3ccccc23)C(=O)c2ccc(-c3ccccc3)cc2)c2cc(OCCCO)ccc2N1C(=O)Cc1ccc(OC)cc1` (stereo not given in full), the z-score is 1.07 in [1]; -0.912 (inactive) in experiment [2]; 1.6 (inactive) in experiment [3]; -0.513 (inactive) in experiment [5]; -1.2 (inactive) in experiment [6]; 0.738 (inactive) in experiment [7]. Moreover, the z-score is 0.718 (inactive) in experiment [8] and 1.45 in [9]. For the same compound, the composite z-score in [4] was -0.606 (inactive); in experiment [10], -0.0076.

As for `COCCOC(=O)N1C(=O)[C@@]2(c3ccccc31)[C@H](c1ccc(O)cc1)N1[C@H](c3ccccc3)[C@H](c3ccccc3)OC(=O)[C@H]1[C@@H]2C(=O)NC[C@H](O)c1ccccc1`, the z-score in experiment [1] was -0.796; in experiment [2] it was 0.861 (inactive); in experiment [3] it was -0.397 (inactive); in experiment [5] it was 0.173 (inactive); in [6], 0.957 (inactive); in experiment [7] it was -1.12 (inactive). In addition, the z-score was -1.29 (inactive) in experiment [8] and -0.199 in experiment [9]. Moreover, the figures for the composite z-score in experiment [4] and in experiment [10] were 0.873 (inactive) and 0.201, respectively.

`CCCC=C(CCC)[C@@H](NC(=O)Oc1ccc(F)cc1)c1ccc(C(=O)OC)cc1`: the z-score in experiment [1] is 1.01; in [2], 1.21 (inactive); in experiment [3] it was 0.0374 (inactive); in experiment [5], 0.535 (inactive); in experiment [6], 1.2 (inactive); in experiment [7], -0.0379 (inactive). For the same compound, the figures for the z-score in experiment [8] and in experiment [9] were 0.0821 (inactive) and -1.94, respectively. In addition, the composite z-score in experiment [4] was 0.58 (inactive); in experiment [10], 0.248.

Regarding `O=C1O[C@H](c2ccccc2)[C@H](c2ccccc2)N2[C@H]1[C@@H](C(=O)O)[C@]1(C(=O)Nc3ccc(C#CCCO)cc31)[C@H]2c1ccc(O)cc1`, the z-score in experiment [1] is 1.11; in [2] it was -0.326 (inactive); in experiment [3], 1.5 (inactive); in experiment [5], 0.0568 (inactive); in [6], 0.0737 (inactive); in experiment [7], 0.994 (inactive). In addition, the results for the z-score in experiment [8] and in experiment [9] were 1.69 (inactive) and 1.14, respectively. Moreover, the values for the composite z-score in experiment [4] and in experiment [10] were 0.158 (inactive) and -0.127, respectively.

Regarding `COc1ccc([Si](C)(C)[C@@H]2[C@@H](CC(=O)N3Cc4ccccc4C[C@H]3CO)O[C@]3(C(=O)N(C)c4c(Br)cc(C)cc43)[C@H]2C)cc1`, the z-score in experiment [1] was -2.26; in experiment [2] it was -1.5 (inactive); in experiment [3], -6.01 (inactive); in experiment [5] it was 1.85 (inactive); in experiment [6], 1.7 (inactive); in experiment [7], 1.34 (inactive). The z-score is 1.01 (inactive) in experiment [8] and -5.76 in experiment [9]. In addition, the composite z-score in experiment [4] was 0.961 (inactive); in experiment [10], -0.089.

On to `C=CCNC(=O)[C@@H]1[C@H]2C(=O)O[C@H](c3ccccc3)[C@H](c3ccccc3)N2[C@H](c2ccc(OCCO)cc2)[C@@]12C(=O)Nc1ccc(C#Cc3ccc(OC)cc3)cc12`, for which the z-score is -0.662 in experiment [1]; 1.84 (inactive) in experiment [2]; -0.718 (inactive) in experiment [3]; 1.81 (inactive) in [5]; 2.6 (inactive) in [6]; -1.48 (inactive) in [7]. Besides, the z-score was -1.2 (inactive) in experiment [8] and -1.25 in experiment [9]. Moreover, the composite z-score in experiment [4] is -4.91 (inactive); in experiment [10], 0.0181.
